The nature of experiment [1]: Tanguay_ZF_120hpf_BRAI_legacy: (Legacy) Oregon State University Tanguay Lab 120 Hour Post-fertilization zebrafish Assay for Brain Malformation (AID 2283641). In a few lines:
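Brain malformation in Tropical 5D zebrafish was recorded as a binary endpoint after static compound exposure from early development to 120 hpf at 28C. Activity was analysed against DMSO as negative control.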

Experiment [2] in a line: Tanguay_ZF_120hpf_PFIN_legacy: (Legacy) Oregon State University Tanguay Lab 120 Hour Post-fertilization zebrafish Assay for Pectoral Fin Malformation (AID 2283648).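 Also: each larva judged yes or no for fin defect by brightfield with dead larvae skipped.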 In a few lines:
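Tropical 5D wild-type embryos, dechorionated with pronase at 4 hpf, were placed singly in wells at 6 hpf and statically exposed until 120 hpf at 28C, sealed and dark, with 0.64% (vol/vol) final DMSO; pectoral fin malformation scored present/absent.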

The nature of experiment [3]: Tanguay_ZF_120hpf_CFIN_legacy: (Legacy) Oregon State University Tanguay Lab 120 Hour Post-fertilization zebrafish Assay for Caudal Fin Malformation (AID 2283649). In a few lines:
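Embryos were collected from Tropical 5D wild-type adults and dechorionated at 4 hpf. At 6 hpf each was exposed, one per well, at 0.64% DMSO and 28C. At 120 hpf fin morphology was scored; dead embryos were excluded.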

Experiment [4] can be described thus: Tanguay_ZF_120hpf_PIG_legacy: (Legacy) Oregon State University Tanguay Lab 120 Hour Post-fertilization zebrafish Assay for Pigmentation Malformation (AID 2283650). The method, boiled down:
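Tropical 5D wild-type zebrafish embryos, dechorionated with pronase at 4 hpf, were exposed singly from 6 hpf to 120 hpf statically at 28C in sealed, dark plates with 0.64% DMSO; pigmentation scored present/absent by brightfield microscopy, fitted against DMSO.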

Experiment [5] in a line: Tanguay_ZF_120hpf_TRUN_legacy: (Legacy) Oregon State University Tanguay Lab 120 Hour Post-fertilization zebrafish Assay for Truncated Body (AID 2283655). In a few lines:
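5D wild-type larvae; pronase dechorionation; static exposure 6→120 hpf, 28C; DMSO 0.64% final; 5uM trimethyltin chloride positive control. Readout: presence/absence of truncated body, analyzed relative to DMSO.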

Experiment [6] in a line: Tanguay_ZF_120hpf_NC_legacy: (Legacy) Oregon State University Tanguay Lab 120 Hour Post-fertilization zebrafish Assay for Notochord and Tail Malformation (AID 2283656). The method, boiled down: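 Dechorionated 5D zebrafish, 1/well from 6 hpf; static exposure to 120 hpf, 28C, sealed, dark; final DMSO 0.64% v/v. NC scored binary (present/absent); dead embryos not scored. Fit vs DMSO baseline, gain direction.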

A short description of experiment [7]: Tanguay_ZF_120hpf_TR_legacy: (Legacy) Oregon State University Tanguay Lab 120 Hour Post-fertilization zebrafish Assay for Touch Response (AID 2283667). In a few lines: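 Tropical 5D wild-type zebrafish embryos were exposed statically in sealed, foil-covered plates at 28C until 120 hpf, with 0.64% (vol/vol) final DMSO. Touch response was scored as present or absent; embryos that died were not scored.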

In experiment [8] the test system is Thyroperoxidase (TPO), gene 54314. Briefly: CCTE_Simmons_AUR_rTPO: CCTE's Amplex UltraRed Assay for Thyroperoxidase (TPO) Inhibition, Simmons Lab (AID 2283662).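 Also: potency for loss of signal meaning inhibition of peroxidase activity.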 The method, boiled down:
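Rat thyroid microsomes (5 ug protein) with 25 uM Amplex UltraRed and 300 uM H2O2 in 200 mM phosphate buffer, 30 min at 37C in dark; fluorescence 544/590 nm. Eight concentrations, 5 nM–87.5 uM final, 0.5% DMSO, triplicate biological replicates.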

The nature of experiment [9]: CCTE_Simmons_CellTiterGLO_HEK293T: Viability Assessment in CCTE's Assays for Thyroperoxidase (TPO) Inhibition, Simmons Lab (AID 2283665).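 Also: cells exposed to compound for 24 h before readout; actives reduce ATP signal below DMSO vehicle meaning cytotoxicity.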 The method, boiled down:
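Cytotoxicity counter-screen: human HEK293T cells in low-serum (1% FBS) medium receive test chemical, 5 nM to 87.5 uM final, for 24 h; ATP is quantified by luciferase luminescence.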

Read-out in experiment [10]: solute carrier (SLC22A6), SLC22A6 (gene 9356)
Briefly: LTEA_HepaRG_SLC22A6: Life Technologies and Expression Analysis (LTEA) Assay for solute carrier (SLC22A6) using HepaRG (AID 2283653; active = hit-call score of the fitted dose curve at least 0.9, where 1 is the maximum; inactive = score below 0.9). Conditions: mRNA level, 48 h; actives raise or lower the signal. In a few lines:
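This endpoint tracks SLC22A6 mRNA induction or suppression in human HepaRG cultures after 48 h dosing, concentrations reaching 100 uM. Values derive from bidirectional fitting against DMSO controls.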

Experiment [11] is described as follows: Tanguay_ZF_120hpf_SWIM_legacy: (Legacy) Oregon State University Tanguay Lab 120 Hour Post-fertilization zebrafish Assay for Swim Bladder Malformation (AID 2283654).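 Also: swim bladder malformation in each larva scored yes or no under brightfield.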 The method, boiled down: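 Dechorionated Tropical 5D wild-type embryos, placed singly from 6 hpf, were statically exposed at 28C to 120 hpf with 0.64% DMSO final; swim bladder malformation was scored present/absent by brightfield microscopy, gain of signal relative to DMSO controls.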

Read-out in experiment [12]: solute carrier (SLC10A1), SLC10A1 (gene 6554)
Kind of experiment: LTEA_HepaRG_SLC10A1: Life Technologies and Expression Analysis (LTEA) Assay for solute carrier (SLC10A1) using HepaRG (AID 2283657; active = hit-call score of the fitted dose curve at least 0.9, where 1 is the maximum; inactive = score below 0.9). The note with it: mRNA level, 48 h; actives raise or lower the signal. The method, boiled down: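 Differentiated HepaRG cells were plated 48 h, then exposed in serum-free induction medium for 48 h to 8 concentrations (top 100 uM, half-log steps, 0.5% DMSO). SLC10A1 mRNA was quantified by qRT-PCR normalized to ACTB, GAPDH, POLR2A; bidirectional fit versus DMSO.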

Read-out in experiment [13]: matrix metalloproteinase-1 (MMP1), MMP1 (gene 4312)
Kind of experiment: LTEA_HepaRG_MMP1: Life Technologies and Expression Analysis (LTEA) Assay for matrix metalloproteinase-1 (MMP1) using HepaRG (AID 2283658; active = hit-call score of the fitted dose curve at least 0.9, where 1 is the maximum; inactive = score below 0.9). Conditions: mRNA level, 48 h; actives raise or lower the signal. The method, boiled down: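 Bidirectional concentration-response fitting relative to 0.5% DMSO gives the endpoint, derived from MMP1 mRNA levels (qRT-PCR) in human HepaRG cells treated 48 h with chemicals up to 100 uM.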

Read-out in experiment [14]: Cytochrome P450 (CYP24A1_1), CYP24A1 (gene 1591)
Briefly: LTEA_HepaRG_CYP24A1_1: Life Technologies and Expression Analysis (LTEA) Assay for Cytochrome P450 (CYP24A1_1) using HepaRG (AID 2283671; active = hit-call score of the fitted dose curve at least 0.9, where 1 is the maximum; inactive = score below 0.9). Conditions: mRNA level, 48 h; actives raise or lower the signal. The method, boiled down:
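HepaRG, 48 h exposure, 8-pt half-log series from 100 uM in 0.5% DMSO, duplicates. Readout: TaqMan qRT-PCR of CYP24A1 mRNA, housekeeping-normalized (ACTB/GAPDH/POLR2A). Bidirectional curve fit vs DMSO baseline.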

A short description of experiment [15]: CCTE_Padilla_ZF_144hpf_TERATOSCORE: (Legacy) CCTE's 144 Hour Post-fertilization zebrafish Assay Teratoscore, Padilla Lab (AID 2283679; active = hit-call score of the fitted dose curve at least 0.9, where 1 is the maximum; inactive = score below 0.9;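 as to AC50: zebrafish embryos with chorions exposed by immersion from 6-8 hpf to 5 dpf with daily renewal; teratogenicity score from eye scoring of death hatching and malformations at 144 hpf; higher score means more developmental defects relative to DMSO baseline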). The method, boiled down:
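Larvae scored by eye at 144 hpf for death, hatching and malformations after a day in clean Hanks'. Before that, daily-renewed exposure at 80 uM (0.4% DMSO, 26C) from roughly 6-8 hpf through 5 dpf, 4 embryos per chemical.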

A short description of experiment [16]: STM_H9_CystineISnorm_perc: Stemina devTOX quickPredict H9 human embryonic stem cell (hESC)-based Assay for Cystine (CYSS) Metabolite Biomarker, Normalized (AID 2283713; active = hit-call score of the fitted dose curve at least 0.9, where 1 is the maximum; inactive = score below 0.9). The method, boiled down:
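Secreted cystine was measured by UPLC-HRMS in H9 hESC medium after 72h compound exposure with 24-hourly replenishment. Values are standard-normalized areas relative to 0.1% DMSO.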

A short description of experiment [17]: STM_H9_OrnCyssISnorm_ratio: Stemina devTOX quickPredict H9 human embryonic stem cell (hESC)-based Assay for Ornithine (ORN):Cystine (CYSS) Ratio (AID 2283714). The method, boiled down: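 Undifferentiated H9 hESCs were exposed to compound for 72h with media and chemical replaced every 24h. Final 24-h conditioned media were deproteinized and analysed by UPLC-HRMS. ORN and CYSS peak areas were normalized to C13 internal standards and the ratio taken versus 0.1% DMSO.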

Read-out in experiment [18]: kallikrein-3 (KLK3), KLK3 (gene 354)
Kind of experiment: LTEA_HepaRG_KLK3: Life Technologies and Expression Analysis (LTEA) Assay for kallikrein-3 (KLK3) using HepaRG (AID 2283652; active = hit-call score of the fitted dose curve at least 0.9, where 1 is the maximum; inactive = score below 0.9). The note with it: mRNA level, 48 h; actives raise or lower the signal. The method, boiled down: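 Differentiated human HepaRG cells in serum-free induction medium exposed 48 h in duplicate, eight-point half-log series from 100 uM in 0.5% DMSO. KLK3 mRNA by qRT-PCR, normalised to ACTB, GAPDH, POLR2A; bidirectional fit versus DMSO.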

Experiment [19] in a line: Tanguay_ZF_120hpf_CIRC_legacy: (Legacy) Oregon State University Tanguay Lab 120 Hour Post-fertilization zebrafish Assay for Circulatory Malformation (AID 2283651). In a few lines:
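Using wild-type Tropical 5D zebrafish, we exposed dechorionated embryos from 6 to 120 hpf in embryo medium with 0.64% DMSO. Circulatory defects were scored as present or absent; 5uM trimethyltin chloride served as positive control.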

Several values for one entry are separate records, joined by “and”; a condition that tells them apart may be missing. Equal values may be shown once. Results filed as inconclusive are left out. Activity calls are given as the source filed them. The calls were made as follows, unless noted: active = hit-call score of the fitted dose curve at least 0.9, where 1 is the maximum; inconclusive = response in the unintended direction; inactive = score below 0.9.

Consider `CC[C@H](C)[C@@H](C(=O)O)n1sc2ccccc2c1=O`, for which the compound was called inactive in experiment [1], in experiment [2], in [3], in experiment [4], in experiment [5] and in experiment [6]. Besides, the compound was classed as inactive in [7].
For `CCCCCCCCCCCCCC[N+](C)(C)C`, the AC50 is 38.4 µM (active) in experiment [8] and 13.7 µM (active) in [9].
As for `C#C[C@]1(O)CC[C@H]2[C@@H]3CCC4=CC(=O)CC[C@@H]4[C@H]3CC[C@@]21C`, the call in experiment [2], in experiment [3], in experiment [4], in experiment [10], in experiment [11] and in experiment [5] was inactive. Also, the result in experiment [6], in experiment [13], in experiment [7] and in experiment [14] was inactive. Also, the AC50 is 9.92 µM (active) in experiment [12]; 64.9 µM (active) in experiment [8]; 66 µM (active) in [9]; 16.1 µM (active) in experiment [15]; 79.8 µM (active) in experiment [16]; 74.8 µM (active) in [17].
With `C=C(C)C(=O)OCCC(F)(F)C(F)(F)C(F)(F)C(F)(F)C(F)(F)C(F)(F)F`, the compound was called inactive in experiment [2], in experiment [3], in experiment [4], in [18], in [10] and in experiment [11]. For the same compound, the result in experiment [5], in [6], in experiment [12], in experiment [13], in experiment [7] and in experiment [14] was inactive. In addition, the result in experiment [15] was inactive.
On to `CC#C[C@]1(O)CC[C@H]2[C@@H]3CCC4=CC(=O)CCC4=C3[C@@H](c3ccc(N(C)C)cc3)C[C@@]21C`, for which the result in experiment [3], in [4], in [19], in experiment [11] and in [6] was inactive. Moreover, the concentration at half-maximal activity (AC50) in experiment [8] was 4.74 µM (active); in [9] it was 17.7 µM (active); in [7] it was 11.7 µM (active); in [15], 14.5 µM (active).
On to `CCC(=C(c1ccc(O)cc1)c1ccc(OCCN(C)C)cc1)c1ccccc1`, for which the result in [2], in experiment [19], in [11], in experiment [5], in experiment [6] and in experiment [7] was inactive. Besides, the AC50 is 9.22 µM (active) and 8.64 µM (active) in experiment [8]; 8.78 µM (active) and 3.78 µM (active) in experiment [9]; 7.87 µM (active) in [15].
For `c1ccc2c(c1)ccc1ccccc12`, the outcome in [1], in experiment [2], in experiment [3], in [4], in experiment [11] and in experiment [5] was inactive. The result in experiment [6], in experiment [7] and in experiment [15] was inactive. In addition, the values for the AC50 in [16] and in experiment [17] were 80.3 µM (active) and 78.7 µM (active), respectively.
For the compound `c1ccc2c(c1)Cc1ccccc1-2`, the outcome in experiment [1], in experiment [3], in [4], in experiment [11], in [6] and in [7] was inactive.

Values taken from PubChem BioAssay (EPA / NIEHS).
